Screening results: PubChem BioAssay, National Center for Advancing Translational Sciences (NCATS)
GALC G270D up: enhancers of human galactocerebrosidase G270D mutant activity in cells | 145M-Twi-hGALC-G270D cells, HMU-beta-Gal fluorescence, 48 h | Potency, µM (titrated, usually from 57.5 µM), usual class: activators | 0.1% of 45,000 active | AID 1159614; note: potency is the fitted concentration of half-maximal effect; 0% is about no effect; nearly all actives have a fitted effect of over 65% in size
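qHTS, 1536-well; 145M-Twi-hGALC-G270D cells (WT line also made) in DMEM/F12 + 10% FBS; compound incubation on live cells; HMU-β-gal 0.1 mM final, pH 5.2, NaTC; carbonate stop; fluorescence increase = enhanced residual activity.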
HTT prom inh: inhibits huntingtin promoter activity; HEK293 HTT promoter firefly luciferase reporter, 24 h; AID 1508623; 0.93% of 48,000 active; Potency, µM (highest dose often 57.5 µM), for inactives: at the highest dose activity change, negative = inhibition, hits mostly inhibitors; note: potency is the fitted concentration of half-maximal effect; nearly all actives have a fitted effect of over 50% in size
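Luminescence was read after Dual-Glo reagent and a 10 min room-temperature incubation. Values were normalized to vehicle (0% activity) and zero RLU (-100% activity). Reporter HEK293 cells had been exposed to compounds (up to 57.5 uM final) for 24 h.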
GPR32 ag: GPR32 (DRV1) agonism, beta-arrestin recruitment | O75388 | CHO-K1 GPR32 beta-arrestin PathHunter luminescence, 90 min; zero percent set by DMSO-only wells | 2.5% of 48,000 active | activation, % at 76.9 µM;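 active = activation of at least 60% and not above a set upper limit, about 1 call in 100 departs from these limits; inconclusive = activation of 40% to 60%, or above that upper limit; inactive = activation under 40%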; note: 0% is about no effect
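Using DMSO wells as EC0, agonist-induced signal was taken as chemiluminescence from beta-Gal reconstituted upon beta-arrestin recruitment to GPR32 in CHO-K1 cells after 90 min compound treatment.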
FH mod: Identification of activators of human fumarate hydratase by quantitative high-throughput screening. FH coupled MDH/diaphorase resazurin fluorescence, 15 min. Potency, µM (top dose mostly 79.9 µM), inactives show at the top dose activity change, negative = inhibition, most hits filed as inhibitors. 0.22% of 54,000 active. AID 1347055, 2019; note: potency is the fitted concentration of half-maximal effect; % is set by controls: 0 for no effect and ±100 for the full control effect; the screen sought activators but most active calls are inhibition curves; nearly all actives have a fitted effect of over 45% in size
NTMT1 inhibitor: blocks human N-terminal methyltransferase 1 activity; Q9BV86; NTMT1 MTase-Glo SAH luminescence, purified enzyme; Potency, µM (titrated, usually from 114 µM), without a hit: top-dose activity change, negative = inhibition, hits mostly inhibitors; 2.5% of 59,000 active; AID 1645870;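 note: potency is the fitted concentration of half-maximal effect; plate controls were DMSO vehicle for no effect and no enzyme for full effect; nearly all actives have a fitted effect of over 65% in size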
Target sequence (Q9BV86 whole entry, looked up): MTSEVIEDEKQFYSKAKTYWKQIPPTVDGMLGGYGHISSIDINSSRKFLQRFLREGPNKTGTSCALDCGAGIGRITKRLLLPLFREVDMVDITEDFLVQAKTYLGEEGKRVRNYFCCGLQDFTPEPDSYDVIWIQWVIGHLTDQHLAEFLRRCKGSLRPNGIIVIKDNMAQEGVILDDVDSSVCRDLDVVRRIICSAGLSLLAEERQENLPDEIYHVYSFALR
HTT-AS act: HTT-AS promoter activation; HEK293 HTT-AS promoter firefly luciferase reporter, 24 h; response scale: percent change from vehicle, -100% = no light; Potency, µM (top dose mostly 57.5 µM), for the others: at the top dose activity change, positive = activation, most hits filed as activators; 0.24% of 48,000 active; note: potency is the fitted concentration of half-maximal effect; nearly all actives have a fitted effect of over 55% in size
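HEK293 luciferase promoter-reporter cells (2,500/well) plated 24 h, then compounds added at up to 57.5 uM final for 24 h at 37 °C. Firefly luminescence by Dual-Glo, normalized to vehicle (0%) and zero RLU (-100%).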
CLK4 KinaseGlo: inhibits human CLK4 kinase in Kinase-Glo confirmation. recombinant Clk4, Kinase-Glo ATP luminescence, 4.5 h. 90% of 90 active. AID 493204. Potency, µM (titrated, usually from 76.9 µM), for the others: at the highest dose activity, negative = inhibition, hits mostly inhibitors. shares compounds with NTMT1 inhibitor
Sfp qHTS opt: inhibitors of Bacillus subtilis Sfp PPTase, optimization followup; purified Sfp PPTase enzyme activity, qHTS; Potency, µM (highest dose often 114 µM), for inactives: at the top dose activity change, negative = inhibition, hits mostly inhibitors; 78% of 230 active; shares compounds with NTMT1 inhibitor; AID 540350
HM489 growth: Sfp PPTase inhibitors: growth inhibition of B. subtilis HM489; shares compounds with NTMT1 inhibitor; B. subtilis HM489 (acpS-) growth, BacTiter-Glo, 5 h; Potency, µM (top dose mostly 114 µM), for inactives: top-dose activity change, negative = inhibition, actives largely listed as inhibitors; 50% of 220 active; AID 540353
Sfp PPTase gel: Sfp PPTase inhibition, gel-based detection | 54% of 220 active | AID 540355 | shares compounds with NTMT1 inhibitor | purified Sfp PPTase, gel-based product detection | Potency, µM (doses to about 250 µM), without a hit: at the highest dose activity change, negative = inhibition, usual class: inhibitors
Sfp gel: Sfp phosphopantetheinyl transferase inhibition, gel detection; shares compounds with NTMT1 inhibitor; Potency, µM (series often up to 250 µM), for inactives: at the top dose activity change, negative = inhibition, usual class: inhibitors; purified Sfp PPTase, gel-based product detection; 90% of 45 active; AID 602362
Sfp inh SAR2: inhibits B. subtilis Sfp PPTase in second SAR round; Potency, µM (titrated, usually from 57.1 µM), for inactives: at the highest dose activity change, negative = inhibition, usual class: inhibitors; shares compounds with NTMT1 inhibitor; purified Sfp enzyme, PPTase activity, qHTS; 87% of 230 active
hGST ctr: counter-screen for Sfp PPTase inhibitors: hGST A1-1 inhibition; shares compounds with NTMT1 inhibitor; hGST A1-1 enzyme activity counter-screen, qHTS; Potency, µM (top dose mostly 114 µM), without a hit: at the top dose activity change, negative = inhibition, actives largely listed as inhibitors; 55 tested, under 10 active; AID 602391
HSD17B4 counter: HSD17B4 (human) inhibition, HPGD counter-screen; 10% of 230 active; Potency, µM (series often up to 57.1 µM), for inactives: at the highest dose activity change, negative = inhibition, actives largely listed as inhibitors; shares compounds with NTMT1 inhibitor; purified HSD17B4, estradiol/NAD+, NADH fluorescence
ALDH1A1 counter: ALDH1A1 (human) inhibition, HPGD counter-screen; shares compounds with NTMT1 inhibitor; recombinant ALDH1A1, NADH fluorescence, propionaldehyde/NAD+; Potency, µM (titrated, usually from 57.1 µM), without a hit: at the highest dose activity change, negative = inhibition, most hits filed as inhibitors; 93% of 230 active
Target sequence (P00352 whole entry, looked up): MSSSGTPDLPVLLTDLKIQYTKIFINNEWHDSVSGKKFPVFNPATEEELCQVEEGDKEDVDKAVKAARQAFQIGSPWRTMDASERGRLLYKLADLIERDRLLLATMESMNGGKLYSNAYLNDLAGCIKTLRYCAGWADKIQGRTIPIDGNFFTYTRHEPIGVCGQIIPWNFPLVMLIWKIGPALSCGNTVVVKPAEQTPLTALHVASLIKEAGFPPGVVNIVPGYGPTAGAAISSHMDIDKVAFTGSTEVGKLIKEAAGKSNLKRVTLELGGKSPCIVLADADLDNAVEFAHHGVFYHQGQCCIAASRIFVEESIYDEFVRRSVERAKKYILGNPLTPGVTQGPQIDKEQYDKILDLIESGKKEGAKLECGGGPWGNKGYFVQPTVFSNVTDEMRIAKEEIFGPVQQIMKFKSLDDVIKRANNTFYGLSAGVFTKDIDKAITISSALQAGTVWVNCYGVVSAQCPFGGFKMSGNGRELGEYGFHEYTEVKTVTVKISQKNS
NNMT counter: counter-screen for NTMT1 inhibitors: human NNMT inhibition. shares compounds with NTMT1 inhibitor. NNMT MTase-Glo luminescence, SAH detection. Potency, µM (doses to about 57.1 µM), without a hit: at the top dose activity, negative = inhibition, most hits filed as inhibitors. 10% of 120 active. AID 1645878
* = called active by the depositor; i = inactive; ? = inconclusive; · = no result given; ! = a repeat was not active; [ ] = dose if it differs, or a comment. Compounds with a hit are over-represented: about 4.7% of the library has one in this group of screens. Unless noted, calls come from the whole dose curve; as a rule, active = well fitted curve in the direction sought with a large enough effect; inconclusive = small, poorly fitted or top-dose-only effect, or another doubt; inactive = no such curve, though single readings can be large; an effect the other way counts as inactive or inconclusive.

SMILES	GALC G270D up	HTT prom inh	GPR32 ag	FH mod	NTMT1 inhibitor	HTT-AS act	NNMT counter	others
CC(C)c1cc(CNc2nc(Nc3cc(C4CC4)[nH]n3)cc(N3CCN(C)CC3)n2)on1	·	·	·	2%	?	·	-16%
Oc1ccc(-c2ccccc2F)c2cccnc12	·	·	·	·	5%	·	·
Cc1ccc(OCCn2c(CCNC(=O)c3cccc(C)c3)nc3ccccc32)cc1	·	·	·	·	14%	·	·
COC(=O)C1=C(C)NC(C)=C(C(=O)O[C@@H]2CCCN(Cc3ccccc3)C2)[C@@H]1c1cccc([N+](=O)[O-])c1	i	?	-5	?	?	-42%	3%
O=C(O)CC/C=C\C[C@H]1CO[C@@H](c2ccccc2Cl)O[C@H]1c1ccccc1O	·	·	·	1%	9%[57.5 µM]	·	·
O=C1CCCC2=C1C(c1ccn[nH]1)N=C(Nc1nc3ccccc3o1)N2 (stereo not given)	·	·	·	·	-8%	·	·
O=C1NC(Cc2c[nH]c3ccccc23)C(=O)NC1Cc1cnc[nH]1 (stereo not given)	·	·	·	-3%[53.3 µM]	0%[29.8 µM]	·	·
CNCCC(Oc1ccccc1C)c1ccccc1 (stereo not given)	·	·	-13	-3%[53.3 µM]	·	·	·
FC(F)(F)c1cccc(N2CCN(C(=S)Nc3nccc4ccccc34)CC2)c1	·	·	·	·	?	·	·	Sfp qHTS opt=1.9µM*;HM489 growth=2.6µM*;Sfp PPTase gel=7.9µM*;Sfp gel=1.3µM*;Sfp inh SAR2=1.4µM*;hGST ctr=-10%;HSD17B4 counter=27µM*;ALDH1A1 counter=17µM*
Cc1ccnc(NC(=S)N2CCN(c3ccc(Cl)c(Cl)c3)CC2)c1	·	·	·	·	?	·	·	Sfp qHTS opt=1.2µM*;HM489 growth=2.6µM*;Sfp PPTase gel=-63%;Sfp inh SAR2=0.73µM*;HSD17B4 counter=-10%;ALDH1A1 counter=2.4µM*
FC(F)(F)c1cccc(N2CCN(C(=S)Nc3ccc4ccccc4n3)CC2)c1	·	·	·	·	·	·	·	Sfp qHTS opt=5.9µM*;HM489 growth=?;Sfp PPTase gel=0.32µM*;Sfp inh SAR2=10µM*;HSD17B4 counter=-23%;ALDH1A1 counter=6.8µM*
Nc1cccc(OCCn2c(CCNC(=O)C3CCCCC3)nc3ccccc32)c1	·	·	·	·	14%	·	·
Cc1nc2ccc(Oc3ccc(F)cc3)cc2c(=O)n1C[C@H]1CCCN(C(C)C)C1	·	·	·	-2%	-7%[57.5 µM]	·	·
Clc1ccc(Nc2nnc(Cc3ccncc3)c3ccccc23)cc1	i	?	72*	-3%	89µM*!	-20%	?
COc1cc2c(NC3CCN(C(C)C)CC3)nc(N3CCCN(c4ccccc4)CC3)nc2cc1OCCCN1CCCC1	·	·	·	·	·	·	-11%
COc1cc(N2CCC(O)CC2)ccc1Nc1nc(Nc2ccccc2S(=O)(=O)C(C)C)c2[nH]cnc2n1	·	·	·	-19%	1%[57.5 µM]	·	?
Cn1cc(-c2nc3cnc(N4CCNCC4)nc3n(Cc3ccc(F)cc3)c2=O)c2ccccc21	·	·	·	·	·	·	·	CLK4 KinaseGlo=?
Cc1cc(O)c(-c2ccc([C@@H](C)CN(C)C)cc2)c2c1[nH]c(=O)c1sccc12	·	·	·	?	25µM*	·	?
COc1cc(C2Oc3c(OC)cc(/C=C/C(=O)OC4CC(O)(C(=O)O)CC(O)C4O)cc3C2CO)ccc1O (stereo not given)	·	·	·	-1%[53.3 µM]	1%[29.8 µM]	·	·
COc1cc([C@@H](CC(=O)O)c2ccc(C)c(CN3C[C@@H](C)Oc4ccccc4S3(=O)=O)c2)cc2nnn(C)c12	·	·	·	·	-7%[57.5 µM]	·	·
Cc1cc(F)c(C(=O)Nc2cccc(-c3nncn3C(C)C)n2)cc1-n1cnc(C2CC2)c1	·	·	·	-1%[53.3 µM]	6%[29.8 µM]	·	·
Cc1nn2c(=O)cc(COC(=O)c3ccc(NC(=O)COc4ccc(C)c(C)c4)cc3)nc2s1	i	-11%	20	-26%	12%	2%	·
COc1ccc(-c2cnc(N3CCC(C(N)=O)CC3)s2)cc1OC	·	·	·	·	4%	·	·
Cc1cc(C)nc(Nc2nnc(N3CCN(c4cccc(C(F)(F)F)c4)CC3)s2)c1	·	·	·	·	6%[57.5 µM]	·	·	Sfp qHTS opt=?;HM489 growth=42µM*;Sfp PPTase gel=-20%;Sfp inh SAR2=14µM*;HSD17B4 counter=-20%;ALDH1A1 counter=22µM*
Cc1cc(C)nc(NC(=S)N2CCN(c3ccc(Cl)nn3)CC2)c1	·	·	·	·	?	·	·	Sfp qHTS opt=12µM*;HM489 growth=21%;Sfp PPTase gel=?;Sfp inh SAR2=3.6µM*;HSD17B4 counter=-18%;ALDH1A1 counter=19µM*
